The text below walks through data of PubChem BioAssay AID977624 (Broad Institute, 2014).

Among all 1,800 compounds or so, fewer than 10 were called active. Not shown: some 44% with an inconclusive outcome.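 How the source made its calls: active means compound lowering the normal-ribosome reporter at least twice as much as the humanized-ribosome reporter, growth loss under a set limit; inconclusive means no clear call, values can overlap the other calls; inactive means the rest.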 A selection follows.

The experiment in a line: wild-type E. coli growth inhibition versus h34 humanized strain – h34 mutant RFP, wild-type GFP, cherry-pick, dose response (AID 977624). Particulars: fluorescence, 24 h; series mostly up to 50 µM; activity change, negative = inhibition: at the top concentration.
As to `O=C1CN(C(=O)c2ccc(Cl)c(S(=O)(=O)N3CCc4ccccc43)c2)c2ccccc2N1`, the “activity change, negative = inhibition” value was -16.3 (inactive).

For `COc1ccccc1C1CCN(C(=O)c2ccco2)CC1`, the “activity change, negative = inhibition” value was 1.26 (inactive).

For `Cc1ccccc1SCC(=O)OCC(=O)Nc1sccc1C(N)=O`, the “activity change, negative = inhibition” value was -4.25 (inactive).

As to `COc1ccc(-c2csc3ncn(-c4ccc(C)cc4)c(=O)c23)cc1OC`, the “activity change, negative = inhibition” value was -1.06 (inactive).

As for `O=C(COC(=O)C12CC3CC(CC(O)(C3)C1)C2)NCCc1ccc(Cl)cc1`, the “activity change, negative = inhibition” value was -6.89 (inactive).

As for `CCCc1c(C(=O)Nc2ccc(OC)cc2)cnn1-c1ccccc1`, the “activity change, negative = inhibition” value was 2.81 (inactive).

For `C=CCn1c(SCC(=O)Nc2ccc3c(c2)OCCO3)nnc1-c1ccco1`, the “activity change, negative = inhibition” value was 9.63 (inactive).

Take `C[C@@H]1CCCCO[C@H](CN(C)C(=O)CCCN(C)C)[C@@H](C)CN([C@@H](C)CO)C(=O)c2cc(NC(=O)Nc3cccc4ccccc34)ccc2O1`: the “activity change, negative = inhibition” value is 14.5 (inactive).

Regarding `CCn1nc(Cc2cccc3ccccc23)c(C#N)c1N`, the “activity change, negative = inhibition” value was 3.35 (inactive).

`O=S(=O)(NCC1CCCO1)c1ccc(-c2ccc(Cl)cc2)cc1` (stereo not drawn): the “activity change, negative = inhibition” value is 4.09 (inactive).

Consider `Cc1ccccc1COc1ccc(-c2nn[nH]n2)cc1`, for which the “activity change, negative = inhibition” value is -23.7 (inactive).

`CCc1ccc2[nH]c(C(=O)Nc3ccc4c(c3)OCO4)cc2c1`: the “activity change, negative = inhibition” value was -7.02 (inactive).

Turning to `COc1ccc(Cl)cc1NC(=O)C1Cc2ccccc2CN1S(C)(=O)=O` (stereo not drawn), the “activity change, negative = inhibition” value was -7.55 (inactive).

Turning to `CC(C)(C)c1ccc(-c2noc(CCC(=O)NCc3ccco3)n2)cc1`, the “activity change, negative = inhibition” value is 15.9 (inactive).

As for `CN(Cc1nnc(-c2ccc(F)cc2)o1)c1ccccc1`, the “activity change, negative = inhibition” value was 11 (inactive).

For `Cc1ccc(Cn2cnc3ccccc32)cc1`, the “activity change, negative = inhibition” value is -11.1 (inactive).

With `O=C(CSc1ccc(-c2cccnc2)nn1)N1CCCc2ccccc21`, the “activity change, negative = inhibition” value was 14 (inactive).

Consider `O=C1c2ccccc2C(c2nnnn2C2CCCCC2)N1CCc1ccc(O)cc1` (stereo not drawn), for which the “activity change, negative = inhibition” value was -3.75 (inactive).

Turning to `CCOC(=O)C1CCCN(Cc2c(Cl)cccc2Cl)C1` (stereo not drawn), the “activity change, negative = inhibition” value was 7.89 (inactive).

Consider `CCOc1ccc2nc(SCC(=O)Nc3nonc3C)[nH]c2c1`, for which the “activity change, negative = inhibition” value is -3.18 (inactive).

As to `CCCCCc1nnc(NC(=O)C2COc3ccccc3O2)s1` (stereo not drawn), the “activity change, negative = inhibition” value is -0.194 (inactive).

Regarding `O=C(Cc1cccc(NC(=O)C2CCCN(C(=O)CCc3ccccc3)C2)c1)Nc1cccc(C(=O)N2CCCCC2)c1` (stereo not drawn), the “activity change, negative = inhibition” value is 6.52 (inactive).

Take `CCN(CC)CCn1c(SCC(=O)Nc2cccc(OC)c2)nc2c(sc3ccccc32)c1=O`: the “activity change, negative = inhibition” value was -8.25 (inactive).

With `COc1ccccc1CCNC(=O)c1cccc(NC(=O)CC2SC(N3CCCCC3)=NC2=O)c1` (stereo not drawn), the “activity change, negative = inhibition” value was -6.49 (inactive).

`Cc1cc(C(=O)COC(=O)CNC(=O)c2ccccc2)c(C)n1CC1CCCO1` (stereo not drawn): the “activity change, negative = inhibition” value is -4.93 (inactive).

Turning to `COc1ccc(NC(=O)c2cccc(Oc3ccc([N+](=O)[O-])cc3Cl)c2)cc1`, the “activity change, negative = inhibition” value was 13 (inactive).

As to `Cc1ccc(S(=O)(=O)Nc2ccc3c(c2)C(=O)N([C@@H](C)CO)C[C@@H](C)[C@H](CN(C)C(=O)c2ccccc2)OCCCC[C@@H](C)O3)cc1`, the “activity change, negative = inhibition” value is 4.34 (inactive).

For the molecule `CCOc1ccc(CN(C)C(=O)c2ccc(NS(=O)(=O)c3ccc4[nH]c(=O)[nH]c4c3)cc2)cc1`, the “activity change, negative = inhibition” value was 0.841 (inactive).

With `CCc1nc2ccccc2n1CCc1ccccc1`, the “activity change, negative = inhibition” value is -4.63 (inactive).

Consider `CCc1cc(C(=O)N2CCCC(C(=O)c3cccc4ccccc34)C2)n(C)n1` (stereo not drawn), for which the “activity change, negative = inhibition” value was 0.908 (inactive).

With `C=C(C)Cn1c(=O)c2c(nc3n2CCCN3Cc2ccccc2)n(C)c1=O`, the “activity change, negative = inhibition” value is 9.19 (inactive).

In the case of `O=C(O)CCN(Cc1ccccc1)S(=O)(=O)c1ccccc1Cl`, the “activity change, negative = inhibition” value was 14.4 (inactive).

`NC(=O)CSc1nc2cc([N+](=O)[O-])ccc2n1-c1cccc(C(F)(F)F)c1`: the “activity change, negative = inhibition” value was 11.7 (inactive).

Consider `CCC(C(=O)NCCc1ccc(C)cc1)n1nc(C)c2c(C)n(-c3ccccc3)nc2c1=O` (stereo not drawn), for which the “activity change, negative = inhibition” value is -1.52 (inactive).

As to `CCOc1ccccc1OCCCC(=O)N1CCN(S(=O)(=O)c2cc(F)ccc2F)CC1`, the “activity change, negative = inhibition” value was -10.4 (inactive).

For `CN(Cc1ccc(F)cc1)C(=O)CN1CCN(S(=O)(=O)c2ccc3c(c2)OCCCO3)CC1`, the “activity change, negative = inhibition” value was 2.79 (inactive).

For `Cc1cccc(-c2nsc(SCC(=O)NCC3CCCO3)n2)c1` (stereo not drawn), the “activity change, negative = inhibition” value is 13.9 (inactive).

As to `Cc1cc(C)n2nc(C(=O)Nc3cccc(S(=O)(=O)N(C)c4ccccc4)c3)nc2n1`, the “activity change, negative = inhibition” value was -1.19 (inactive).

With `CC(=O)c1ccc(N2CCN(C(=O)C3CCN(S(=O)(=O)c4ccc5c(c4)CC(C)N5C(C)=O)CC3)CC2)cc1` (stereo not drawn), the “activity change, negative = inhibition” value was -7.8 (inactive).

As for `Cc1cc(C)c(NC(=O)C(C)c2cccc(C(=O)c3ccccc3)c2)c(C)c1` (stereo not drawn), the “activity change, negative = inhibition” value is -10.5 (inactive).

For `COCC#Cc1ccc2c(c1)O[C@H](CN(C)C(=O)c1ccccc1)[C@@H](C)CN([C@H](C)CO)S2(=O)=O`, the “activity change, negative = inhibition” value is 4.68 (inactive).

In the case of `C=CCn1c(SCc2n[nH]c(=S)n2-c2ccccc2)nnc1-c1ccccc1`, the “activity change, negative = inhibition” value was -5.43 (inactive).

As for `CC(=O)c1ccccc1OCCOCCOCCOc1ccccc1C(C)=O`, the “activity change, negative = inhibition” value is 7.68 (inactive).

On to `Brc1ccccc1CN1CCC(Cc2ccccc2)CC1`, for which the “activity change, negative = inhibition” value is -3.84 (inactive).

With `CCn1cc(CCC(=O)NCCc2ccccc2)c2ccccc21`, the “activity change, negative = inhibition” value was -11.8 (inactive).

`COc1ccccc1N(C)S(=O)(=O)c1ccc(Cl)c(C(=O)NC2=NCCS2)c1`: the “activity change, negative = inhibition” value was -3.78 (inactive).

As for `O=C(COC(=O)CNC(=O)c1ccc(F)cc1)Nc1cccc(S(=O)(=O)N2CCCC2)c1`, the “activity change, negative = inhibition” value was 13.5 (inactive).

`COC(=O)c1ccc2nc(-c3cccc(Br)c3)c(Cc3ccsc3)n2c1`: the “activity change, negative = inhibition” value is 4.56 (inactive).

Turning to `COc1cccc(C(=O)C2CCCN(C/C=C/c3ccccc3OC)C2)c1` (stereo not drawn), the “activity change, negative = inhibition” value was 5.82 (inactive).

Regarding `O=C(NCc1ccccc1)c1cc(S(=O)(=O)N2CCCCC2)ccc1N1CCOCC1`, the “activity change, negative = inhibition” value is -1.63 (inactive).

For the molecule `CC(=O)c1c(N2CCOCC2)nc2ccc(Cl)cc2c1-c1ccccc1`, the “activity change, negative = inhibition” value is 11.3 (inactive).

Consider `O=C(NCc1nnnn1-c1ccc(Cl)cc1)c1ccc([N+](=O)[O-])o1`, for which the “activity change, negative = inhibition” value was -13.2 (inactive).

`O=C(CCC(=O)N1CCN(c2ccc(F)cc2)CC1)N1CCN(c2ccc(F)cc2)CC1`: the “activity change, negative = inhibition” value is -3.59 (inactive).

`COc1cccc(-c2ccc(SCc3ccccn3)nn2)c1`: the “activity change, negative = inhibition” value was 1.75 (inactive).

For `CCC(C(=O)NC1CCCC1)n1c(-c2ccnc3ccccc23)nc2ccccc21` (stereo not drawn), the “activity change, negative = inhibition” value was -2.18 (inactive).

In the case of `C=CCNC(=O)c1ccccc1CCc1ccccc1`, the “activity change, negative = inhibition” value is 9.97 (inactive).

As for `C=CCN(CC(O)c1cccc([N+](=O)[O-])c1)C(C)CCc1ccccc1` (stereo not drawn), the “activity change, negative = inhibition” value is -21.3 (inactive).

For `CO[C@@H]1CN(C)C(=O)c2cc(NC(=O)C3CCCC3)ccc2OC[C@@H](C)N(C(=O)Nc2ccc(C(F)(F)F)cc2)C[C@H]1C`, the “activity change, negative = inhibition” value is 5.42 (inactive).

With `COc1ccc(OC)c(CN2CCCC(C(=O)c3ccccc3SC)C2)c1` (stereo not drawn), the “activity change, negative = inhibition” value is 7.44 (inactive).

With `CCN1CCN(c2c(Cl)cccc2NC(=O)c2ccc([N+](=O)[O-])o2)CC1`, the “activity change, negative = inhibition” value was -9.62 (inactive).

Take `CCN(C(=O)CSc1cc(C)c2ccc(OC)cc2n1)C1CCS(=O)(=O)C1` (stereo not drawn): the “activity change, negative = inhibition” value was -4.12 (inactive).

On to `Cc1noc(NS(=O)(=O)c2ccc(NC(=O)c3cc(-c4ccccc4Cl)nc4ccccc34)cc2)c1C`, for which the “activity change, negative = inhibition” value was -2.62 (inactive).

For the molecule `O=C(COC(=O)C1CC1)Nc1nc(-c2ccc(F)c(F)c2)cs1`, the “activity change, negative = inhibition” value was -5.56 (inactive).
